Measurements taken from PubChem BioAssay (NCATS).
Several values for one entry are separate records, joined by “and”; a condition that tells them apart may be missing. Equal values may be shown once. Records with an inconclusive call do not appear. Some compounds were tested as several samples or in several runs, with calls that do not always agree. Activity calls are given as the source filed them. Unless noted, calls follow the shape of the dose curve; as a rule, active = well fitted curve in either direction with a large enough effect (not every such curve was filed as active); inconclusive = small, poorly fitted or top-dose-only effect, or another doubt; inactive = flat fitted curve, though single readings scatter.

How the values were obtained:
[1] = AP1 Signaling Pathway (AID 357); conditions: ME-180 (cervical carcinoma) AP-1-bla reporter, EGF-induced, beta-lactamase ratio, 5 h; at 38 µM (top of the series) unless noted;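 also: ME-180 reporter cells stimulated with EGF at its EC50 level; % is scaled to controls: 0 for no effect and ±100 for the full control effect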
Outline: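 Beta-lactamase reporter under AP-1 response element, ME-180 background. Stimulus: EC50 EGF. Compound exposure 5 h, 37 °C. Detection: CCF4, 2.5 h RT, 460/530 nm. Values: AC50 from titration.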

[2] = NFAT Signaling Pathway (AID 444); conditions: Jurkat NFAT-bla M1, carbachol, beta-lactamase ratio, 5 h; at 38 µM (top of the series) unless noted;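 also: carbachol stimulus at about its EC50 of 1 µM final; % is scaled to controls: 0 for no effect and ±100 for the full control effect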
Outline: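 Read-out: CCF4 FRET ratio (460 nm/530 nm) after 1 h RT dye loading, used for %activity and AC50 from titration series. Cells: Jurkat NFAT-β-lactamase/M1 line, treated with compound plus 1 uM carbachol for 5 h, 37 °C.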

[3] = molecular target: Cytochrome P450 1A2 (Homo sapiens) (UniProt P05177); assay: p450-cyp1a2 (AID 410; calls by dose curve; also: potency is read from the fitted curve at half-maximal effect;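 as to activity change, negative = inhibition: -100% = full effect of reference inhibitor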); conditions: recombinant CYP1A2, luciferin-ME demethylation, luminescence; series mostly up to 57 µM
Cytochrome P450 1A2 (Homo sapiens), sequence (P05177 whole entry, looked up): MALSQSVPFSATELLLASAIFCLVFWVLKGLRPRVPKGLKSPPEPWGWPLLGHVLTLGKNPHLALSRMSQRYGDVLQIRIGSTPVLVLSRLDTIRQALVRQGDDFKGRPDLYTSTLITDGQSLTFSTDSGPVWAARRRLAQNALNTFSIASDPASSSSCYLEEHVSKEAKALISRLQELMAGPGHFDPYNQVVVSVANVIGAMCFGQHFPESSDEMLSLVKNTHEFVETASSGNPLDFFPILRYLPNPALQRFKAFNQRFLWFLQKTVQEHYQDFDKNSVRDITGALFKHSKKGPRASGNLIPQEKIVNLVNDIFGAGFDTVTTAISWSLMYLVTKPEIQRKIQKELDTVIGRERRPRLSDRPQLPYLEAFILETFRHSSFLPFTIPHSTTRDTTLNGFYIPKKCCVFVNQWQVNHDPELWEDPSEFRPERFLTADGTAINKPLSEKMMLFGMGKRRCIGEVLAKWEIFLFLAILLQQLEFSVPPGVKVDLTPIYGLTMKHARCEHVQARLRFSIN
Outline: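 Luminescent demethylation readout: Luciferin-ME (100uM, equal to Km) turned over by 20nM CYP1A2 for 60 min at room temperature after NADPH regeneration addition, following 10 min compound preincubation. Normalization used 57 uM furafylline as full inhibition.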

Structure (SMILES) | activity change, negative = inhibition [1] | activity change, negative = inhibition [2] | Potency [3]
O=C(O)/C=C/c1ccc(O)c(O)c1 | 5.87% [at 17.2 µM] (inactive) | -10.8% [at 17.2 µM] (inactive) | 
O=C(O)C1=CCCN(CCON=C(c2ccccc2)c2ccccc2)C1 | 5.02% (inactive) | -1.26% (inactive) | 
O=c1cc(-c2ccccc2)[nH]c2nc(Cl)ccc12 | -2.89% (inactive) | -13% (inactive) | 
COc1cc2c(CCNC(C)=O)c[nH]c2cc1O |  | 3.14% (inactive) | 31.6 µM (active)
O=C(N[C@@H](Cc1ccccc1)C(=O)CCl)OCc1ccccc1 |  | -11.8% (active) | 3.16 µM (active)
CNc1cc(NS(=O)(=O)c2ccc(N)cc2)nc(NC)n1 | 4.35% (inactive) | 3.2% (inactive) | 
N#C/C(=C\c1ccc(O)c(O)c1)C(=O)NCCCNC(=O)/C(C#N)=C/c1ccc(O)c(O)c1 | -12.1% (inactive) | 7.05% (inactive) | 
C/C(=C\c1ccc(C(=O)O)cc1)c1ccc2c(c1)C(C)(C)CCC2(C)C |  |  | inactive
c1ccc(CN2CCC3(CCCc4ccccc43)CC2)cc1 | 11.9% (inactive) | -19.1% (inactive) | 
CNC(=O)c1cc2c(cn1)[nH]c1ccccc12 | 0.843% (inactive) | -1.62% (inactive) | 
CCCc1c(-c2ccc(O)cc2)nn(-c2ccc(O)cc2)c1-c1ccc(O)cc1 |  |  | 15.8 µM (active) and 20 µM (active)
NC1(C(=O)O)CCCCC1 | -0.957% (inactive) | 3% (inactive) | 
CNCCNS(=O)(=O)c1cccc2cnccc12 |  | -11.3% (inactive) | inactive
O=c1oc(Cl)c(Cl)c2ccccc12 |  | -53.3% (active) | 
CCCC(=O)NCCc1c2n(c3ccc(OC)cc13)CCCc1ccccc1-2 |  | -6.48% (inactive) | 
NCCCCN | 15.3% (inactive) | -2.09% (inactive) | 
CC[N+](CC)(CC)CC(=O)Nc1c(C)cccc1C | 6.05% (inactive) | -27.1% (inactive) | 

Structure (SMILES) | activity change, negative = inhibition [1] | activity change, negative = inhibition [2] | Potency [3]
N=C(N)SCCc1cnc[nH]1 | 5.57% (inactive) | -4.42% (inactive) | 
N#C/C(=C\c1ccc(O)c(O)c1)C(=O)NCCc1ccccc1 |  |  | 10 µM (active)
C=C1C(=O)O[C@@H]2[C@H]3O[C@]3(C)CCC=C(C)CC[C@@H]12 |  |  | 10 µM (active)
CC(=O)NCCc1c[nH]c2ccc(O)cc12 | -2.23% (inactive) | 7.32% (inactive) | 
Oc1cc(O)c2c(c1)O[C@H](c1ccc(O)c(O)c1)[C@@H](O)C2 |  |  | inactive
CCc1ccc2c(-c3cccc(Cl)c3)nc(=O)n(CC)c2n1 |  |  | 0.126 µM (active)
CC[C@H](NC(=O)c1c(C)c(-c2ccccc2)nc2ccccc12)c1ccccc1 |  | 2.54% (inactive) | inactive and 7.94 µM (active)
CCN(CC)CCOC(=O)c1cc(Cl)c(N)cc1OC | 11.7% (inactive) | -3.84% (inactive) | 
CC1CNCCN1S(=O)(=O)c1cccc2cnccc12 (stereo not given) | 2.59% [at 17.2 µM] (inactive) | 4.83% [at 17.2 µM] (inactive) | 
CCSC(=N)N | -24.3% (inactive) | 1.19% (inactive) | 
CCCCOC(=O)NS(=O)(=O)c1sc(CC(C)C)cc1-c1ccc(Cn2c(CC)nc3c(C)cc(C)nc32)cc1 |  |  | 31.6 µM (active)
O=C(O)c1ccccc1Nc1cccc(OCc2ccc3ccccc3n2)c1 |  |  | 12.6 µM (active) and 1 µM (active)
N[C@@H](Cc1c[nH]c2ccccc12)C(=O)O | 4% (inactive) | -12.3% (inactive) | 
CC(C)(C)c1cc(/C=C(\C#N)C(N)=S)cc(C(C)(C)C)c1O |  | -95.5% (active) | 12.6 µM (active)
CC(C)NC[C@H](O)COc1cccc2ccccc12 |  |  | 0.2 µM (active)
Fc1ccc(CN(C2=NCCN2)c2c(Cl)cccc2Cl)cc1 |  | -21.2% (inactive) | inactive
